Test results reported in paper PMC5540273 (PLoS ONE, 2017).

Experiments:
Conditions in all cases: concentration: 1 μM, replicates: in singlicate; n = 1
MTOR = system: MTOR
MUSK = system: MUSK
MYLK2 = system: MYLK2
MYLK4 = system: MYLK4
MYLK = system: MYLK
MYO3A = system: MYO3A
MYO3B = system: MYO3B
NDR1 = system: T1, NDR1
T1 construct: gene STK38

NDR2 = system: NDR2
NEK10 = system: NEK10
NEK11 = system: NEK11
NEK1 = system: NEK1
NEK2 = system: NEK2
NEK3 = system: NEK3
NEK4 = system: NEK4
NEK5 = system: NEK5
NEK6 = system: NEK6
NEK7 = system: NEK7
NEK9 = system: NEK9
NIK = system: T2, NIK
T2 construct: gene MAP3K14
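Further: KINOMEscan kinase panel screen.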

Compound | %Inh (MTOR) [%] | %Inh (MUSK) [%] | %Inh (MYLK2) [%] | %Inh (MYLK4) [%] | %Inh (MYLK) [%] | %Inh (MYO3A) [%] | %Inh (MYO3B) [%] | %Inh (NDR1) [%] | %Inh (NDR2) [%] | %Inh (NEK10) [%] | %Inh (NEK11) [%] | %Inh (NEK1) [%] | %Inh (NEK2) [%] | %Inh (NEK3) [%] | %Inh (NEK4) [%] | %Inh (NEK5) [%] | %Inh (NEK6) [%] | %Inh (NEK7) [%] | %Inh (NEK9) [%] | %Inh (NIK) [%]
Nc1ncc(-c2cn[nH]c2)c2scc(-c3ccc4c(c3)CCN4C(=O)Cc3ccccc3)c12 [GSK2593067] | 4 | 64 | 69 | 17 | 4 | 6 | 0 | 0 | 0 | 22 | 87 | 7 | 85 | 0 | 11 | 21 | 3 | 0 | 0 | 3
Cc1ccc(C)c(NC(=O)Nc2ccc(C)c(-c3ccc(C(=O)Nc4ccncc4)cc3)c2)c1 [GSK1398473] | 17 | 0 | 0 | 0 | 0 | 0 | 0 | 29 | 0 | 18 | 0 | 0 | 1 | 5 | 0 | 8 | 1 | 0 | 7 | 4
COc1cc(Nc2nccc(N3CCC(NS(=O)(=O)c4ccc(NC(C)=O)cc4)CC3)n2)cc(OC)c1OC [GSK1379825] | 16 | 14 | 61 | 0 | 1 | 0 | 0 | 0 | 0 | 17 | 0 | 83 | 1 | 89 | 3 | 100 | 62 | 86 | 45 | 26
Cc1ccccc1CC(=O)N1CCc2cc(-c3cn(C)c4ncnc(N)c34)ccc21 [GSK2603346] | 30 | 5 | 85 | 0 | 9 | 100 | 0 | 0 | 0 | 0 | 58 | 89 | 97 | 0 | 29 | 34 | 0 | 0 | 0 | 21
Cn1cc(-c2ccc3c(c2)CCN3C(=O)Cc2cc(F)cc(F)c2F)c2c(N)ncnc21 [GSK2634140] | 15 | 28 | 82 | 0 | 11 | 38 | 1 | 0 | 0 | 10 | 38 | 7 | 84 | 0 | 32 | 8 | 18 | 0 | 8 | 26
O=C(Nc1n[nH]c2cc(-c3cccs3)ccc12)C1CC1 [SB-731284] | 42 | 0 | 87 | 24 | 52 | 0 | 0 | 27 | 0 | 27 | 18 | 0 | 0 | 20 | 39 | 0 | 0 | 0 | 0 | 14
CCn1c(-c2nonc2N)nc2c(-c3ccccc3)ncc(OCCCN)c21.O=C(O)C(F)(F)F.O=C(O)C(F)(F)F [GSK260205] | 20 | 0 | 0 | 0 | 33 | 27 | 0 | 23 | 0 | 9 | 1 | 0 | 1 | 7 | 21 | 1 | 0 | 0 | 0 | 30
CC(=O)Nc1cn2nc(Oc3cccc(NC(=O)c4cccc(C(F)(F)F)c4)c3)ccc2n1 | 11 | 21 | 0 | 3 | 44 | 5 | 9 | 8 | 0 | 0 | 0 | 0 | 0 | 8 | 0 | 8 | 3 | 0 | 0 | 0
Cc1cc(-c2ccnc(Nc3cccc(C#N)c3)n2)cc(C)c1O [GSK1440913] | 7 | 25 | 76 | 100 | 13 | 0 | 0 | 10 | 12 | 20 | 1 | 0 | 0 | 43 | 1 | 83 | 0 | 0 | 13 | 62
CN(c1ccc(NC(=O)Nc2cccc(Cl)c2)cc1)c1ccnc(N)n1.Cl [GW830707] | 13 | 72 | 0 | 6 | 0 | 3 | 36 | 10 | 25 | 1 | 28 | 0 | 16 | 0 | 0 | 7 | 14 | 0 | 3 | 9
